Test results published in PubChem BioAssay AID651871 (Sanford-Burnham Center for Chemical Genomics, 2012).

Each compound was assayed on HL-1 (assay: protection of cardiomyocytes from stress damage, SAR follow-up, cell-based, panel, H9c2 and HL-1, ATP luminescence, set 2 (AID 651871;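 further: cells exposed to stressor for 2 h before ATP readout; reference of the scale not given here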)). Settings: H9c2/HL-1 cardiomyocytes, 2-deoxyglucose stress, with 2-deoxyglucose, run 8, at 79 µM (top of the series).

Structure (SMILES)	activity (protection/inhibition) [%]
COc1ccc2nc(-c3cc(OC)c(OC)c(OC)c3)cc(C(=O)NCC(=O)Nc3ccc(C(C)=O)cc3)c2c1	97.2
COc1ccc2c(c1OC)C(=O)N1c3ccccc3C(=O)N(Cc3cccc(Cl)c3Cl)C21 (stereo not drawn)	-9.25
CCOC(=O)c1cccc(NC(=O)CNC(=O)c2cc(-c3cc(OC)c(OC)c(OC)c3)nc3ccccc23)c1	74.3
